Rab9 prom act – qHTS Assay for Rab9 Promoter Activators; Potency, µM (doses to about 9.22 µM), without a hit: at the highest dose activation, negative = inhibition, actives largely listed as activators; Huh7 Rab9 promoter-luciferase reporter, luminescence, 24 h; 2.8% of 320,000 active; note: % of control where 0% means no effect; nearly all actives have a fitted effect of over 60% in size
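Huh7 cells stably carrying Rab9 promoter–luciferase reporter, plated 1500 cells/well, compound added after 2 h and incubated 24 h at 37 °C; luciferase luminescence then read after 10 min with detection reagent.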
FLuc modulator – qHTS profiling assay for firefly luciferase inhibitor/activator using purifed enzyme and Km concentrations of substrates (counterscreen for miR-21 project). Luciferin 4-monooxygenase (Photinus pyralis), P08659. purified FLuc, Km substrates, luminescence inhibition. Potency, µM (doses to about 57.5 µM), without a hit: at the highest dose activity change, negative = inhibition, actives largely listed as inhibitors. 6.9% of 360,000 active. AID 588342, 2011;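 note: plate controls were vehicle for no effect and reference inhibitor for full effect; nearly all actives have a fitted effect of over 55% in size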
Target sequence (P08659 whole entry, looked up): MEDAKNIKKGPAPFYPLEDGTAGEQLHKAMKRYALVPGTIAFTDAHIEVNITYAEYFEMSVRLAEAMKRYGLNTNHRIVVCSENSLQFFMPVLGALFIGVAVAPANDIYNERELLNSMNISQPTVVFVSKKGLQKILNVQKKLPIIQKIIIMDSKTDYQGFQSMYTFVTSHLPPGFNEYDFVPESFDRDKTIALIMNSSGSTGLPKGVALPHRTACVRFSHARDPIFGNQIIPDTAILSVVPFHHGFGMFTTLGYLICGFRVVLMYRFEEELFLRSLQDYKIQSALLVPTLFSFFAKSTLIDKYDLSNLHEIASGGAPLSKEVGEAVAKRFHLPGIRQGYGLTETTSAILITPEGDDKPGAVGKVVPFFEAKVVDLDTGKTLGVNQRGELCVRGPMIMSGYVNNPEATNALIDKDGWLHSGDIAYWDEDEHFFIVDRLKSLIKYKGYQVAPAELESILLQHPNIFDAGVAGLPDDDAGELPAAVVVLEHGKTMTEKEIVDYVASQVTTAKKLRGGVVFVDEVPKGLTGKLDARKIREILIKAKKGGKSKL
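Purified P. pyralis luciferase (10nM final) with 10uM D-luciferin and 10uM ATP (Km levels) in 50mM Tris acetate pH 7.5, 10mM Mg acetate, 0.01% Tween-20, 0.05% BSA; qHTS 6-point titration, ~60 µM downward; luminescence read.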
SMN2 splice enh – qHTS Assay for Enhancers of SMN2 Splice Variant Expression | AID 1458, 2008 | Potency, µM (series often up to 46.1 µM), for inactives: at the top dose activity change, positive = activation, most hits filed as activators | 2.8% of 210,000 active | HEK293 SMN2-luciferase splicing reporter, luminescence, 30-36 h; note: % of control where 0% means no effect; nearly all actives have a fitted effect of over 55% in size
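qHTS luciferase splicing reporter: luminescence rises when SMN2 exon 7 is included in transfected HEK293 cells. Compound exposure lasted 30-36 h at 37C, with 4.5 mM final sodium butyrate as control, followed by a ONE-Glo read.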
NPC1 prom act – qHTS Assay for NPC1 Promoter Activators | 2.4% of 320,000 active | Potency, µM (titrated, usually from 9.22 µM), for inactives: top-dose activation, most hits filed as activators | AID 485313, 2010 | Huh7 NPC1 promoter luciferase reporter, 24 h; note: % of control where 0% means no effect; nearly all actives have a fitted effect of over 60% in size
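Cells: Huh7 expressing luciferase under the NPC1 promoter, 1500/well. Seeded 2 h, compound added, incubated 24 h at 37 °C. Luciferase reagent, 10 min ambient, then luminescence.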
ELG1 genotoxic – qHTS screen for small molecules that induce genotoxicity in human embryonic kidney (HEK293T) cells expressing luciferase-tagged ELG1. Potency, µM (highest dose often 46 µM), inactives show top-dose activity change, positive = activation, usual class: activators. HEK293T ELG1-luciferase reporter, luminescence, 16 h. 1.3% of 330,000 active; note: % of control where 0% means no effect; nearly all actives have a fitted effect of over 60% in size
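Genotoxic stress is detected as increased luminescence from luciferase-tagged ELG1 in HEK293T cells, measured with ONE-Glo after a 16 hr treatment at 37 °C.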
KinaseGlo FLuc – Counterscreen for Luciferase (Kinase-Glo TM) Inhibition; Kinase-Glo luciferase, ATP luminescence, 8 min; Potency, µM (doses to about 38.3 µM), without a hit: at the top dose activity change, negative = inhibition, most hits filed as inhibitors; Luciferin 4-monooxygenase (Photuris pensylvanica), Q27757; 0.28% of 200,000 active; note: % is set by controls: 0 for no effect and ±100 for the full control effect; nearly all actives have a fitted effect of over 60% in size
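Light output from Kinase-Glo luciferase with luciferin and 10 uM ATP in 50 mM imidazole pH 7.2, KCl, MgCl2, Tween 20, BSA; compound pin-delivered, 8-min ambient incubation, then luminescence read.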
* = called active by the depositor; ? = inconclusive; nt = no result given; [ ] = remark or other dose. This is a sample that favours compounds with a hit; in the whole collection about 7.3% have one here. Calls come from the whole dose curve; as a rule, active = well fitted curve in the direction sought with a large enough effect; inconclusive = small, poorly fitted or top-dose-only effect, or another doubt; inactive = no such curve, though single readings can be large; an effect the other way counts as inactive or inconclusive. Potency is the fitted concentration of half-maximal effect.

SMILES	Rab9 prom act	FLuc modulator	SMN2 splice enh	NPC1 prom act	ELG1 genotoxic	KinaseGlo FLuc
Cc1ccc(S(=O)(=O)N/N=C/c2ccccc2O)cc1[N+](=O)[O-]	-1%	15µM*	-25%	-1%	11%	5%
Nc1nn(-c2ccccc2)nc1C(=O)OCc1ccccc1F	15%	17µM*	15%	1%	6%	-1%
COc1ccc([N+](=O)[O-])cc1C1NN=C(c2ccccc2O)S1 (configuration not stated)	16%	?	-17%	-3%	4%	0%
Cc1cc(C(=O)COC(=O)C23CC4CC(CC(O)(C4)C2)C3)c(C)n1-c1c(C)n(C)n(-c2ccccc2)c1=O	-1%	1%	-2%	0%	-1%	1%
O=C(CN1CCOCC1)N/N=C/c1cc2ccccc2nc1Cl	-1%	3%	14%	-1%	2%	3%
Cc1csc(=NC(=O)c2ccccc2)n1C	2.5µM*	13µM*	11µM*	3.2µM*	21µM*	-25%
Cc1ccc(Cl)cc1NC(=O)c1ccc(NC(=O)N2CCSc3ncccc32)cc1	nt	-11%	nt	nt	nt	nt
Cc1cccc(-c2noc(-c3ccccc3C(=O)NCc3ccco3)n2)c1	?	9.5µM*	nt	?	1%	nt
CC1CCN(C(=O)Cn2c(SCC(=O)Nc3ccc(F)cc3)nc3ccccc32)CC1	nt	-2%	nt	nt	nt	nt
Cc1ccc(C(CC(=O)Nc2ccc(C)cc2C)N2Cc3ccccc3C2=O)cc1 (configuration not stated)	nt	-11%	nt	nt	nt	nt
COc1cc(N2Cc3ccccc3C2)ccc1C=O	?	21µM*	nt	?	4µM*	nt
Cc1ccccc1CNC(=O)CCSCc1cnn(-c2ccccc2)c1-n1cccc1	nt	-14%	nt	nt	nt	nt
O=C(Nc1ccc(NC(=O)C2CC2)nc1)c1ccco1	?	?	17%	?	?	-7%
OC(c1ccc(Cl)cc1)C(O)c1nc2ccccc2[nH]1 (configuration not stated)	-5%	-1%	-9%	-1%	-2%	-4%
Cc1ccc(NC(=O)Cc2nc(CSc3nnc(-c4ccc5c(c4)OCO5)o3)cs2)cc1	?	8.5µM*	1%	?	4%	0%
O=C(CSc1nnc(-c2ccncc2)o1)N1CCCCCC1	1%	6%	-12%	-3%	0%	2%
CN1CCN(C(=O)Nc2cccc(Cl)c2)c2cccnc21	nt	1%	?	nt	nt	nt
COc1ccc2c(Sc3ccccc3)c(C(=O)NCCCN3CCCCC3)[nH]c2c1	nt	1%	nt	nt	nt	nt
COc1cccc(CNC(=O)NCc2noc3ccc(C)cc23)c1	nt	-15%	nt	nt	nt	nt
CCCCN1CCCc2cc(CN(CCCN3CCOCC3)C(=O)Nc3ccc(CC)cc3)ccc21	nt	7%	nt	nt	nt	nt
Cc1ccc(-c2cnc3cc(C)nn3c2)cc1	0.45µM*	2.1µM*	13µM*	0.71µM*	-1%	-27%
O=C(Nc1cccc(-c2nc3ncccc3o2)c1)c1ccc(-c2cccc(Cl)c2Cl)o1	nt	-11%	-17%	nt	nt	nt
O=C(/C=C/c1ccco1)Nc1ccc(F)cc1	4µM*	13µM*	nt	4µM*	nt	nt
O=C(NNC1=Nc2cccc3cccc1c23)c1ccccc1Br	0%	-1%	-23%[1.84 µM]	0%	4%	-2%
CCCOc1ccc(-c2nc(N3CCN(C)CC3)c3ccccc3n2)cc1	3.2µM*	4.8µM*	nt	?	?	nt
SMILES	Rab9 prom act	FLuc modulator	SMN2 splice enh	NPC1 prom act	ELG1 genotoxic	KinaseGlo FLuc
CN(C)c1cccc(C(=O)Nc2nc3ccccc3[nH]2)c1	0.32µM*	0.6µM*	nt	0.45µM*	?	nt
Cc1ccc(C)c(OCCCCn2cnc3ccccc3c2=O)c1	-3%	-12%	nt	-1%	-5%	nt
O=C(NCC(=O)N1CCCCC1)c1ccc(Cl)cc1Cl	4µM*	19µM*	?	?	16µM*	-3%
COC(=O)c1scc(-c2ccc(C)cc2)c1S(=O)(=O)N1CCN(c2ccc(OC)cc2)CC1	nt	4%	nt	nt	nt	nt
CCOc1ccccc1CNS(=O)(=O)c1ccc2c(c1)CCCN2C(C)=O	nt	-2%	nt	nt	nt	nt
CCN(CC)C(=O)CSc1nc(N)c(C(=O)Nc2ccc(OC)cc2)s1	-2%	24µM*	-23%	1%	-4%	-3%
CN1[C@@H]2CC[C@H]1CC(OC(=O)[C@@H](CO)c1ccccc1)C2 (some centres not stated)	nt	nt	-1%[20.6 µM]	nt	nt	1%[17.1 µM]
Cc1c(C(=O)NNC(=O)c2csc(N3CCOCC3)n2)oc2ccccc12	1%	27µM*	nt	11%	2%	nt
COc1cc(CNCc2ccccn2)ccc1OCc1ccc(Cl)c(Cl)c1	13%	17µM*	7%	11%	10%	1%
COc1ccc(/C=C/C(=O)c2ccoc2)cc1	23%	4.3µM*	-15%	20%	6%	-7%
CCCN(CCC)CCCNC(=O)c1cc2c(=O)n(C)c3ccccc3c2s1	nt	2%	1%	nt	nt	nt
COc1ccc(-c2cn3nc(SCC(=O)Nc4ccccc4F)ccc3n2)cc1	nt	1.1µM*	nt	nt	nt	nt
Cc1ccc(-n2ncc(C(=O)NCCN3CCCC3)c2C2CCN(C(=O)OC(C)(C)C)CC2)cc1C	nt	-1%	nt	nt	nt	nt
CCOc1ccc2nc(N3CCOCC3)nc(C)c2c1	?	11µM*	2.8µM*	4µM*	9.2µM*	-2%
O=[N+]([O-])c1cccc(/C=C/c2ccccn2)c1	?	13µM*	nt	?	8%	nt
COc1cc(C)ccc1OCc1cc(C(=O)NC(C)Cn2cncn2)no1 (configuration not stated)	1.6µM*	?	nt	2.2µM*	?	nt

Source: PubChem BioAssay
